# Laboratory results reported in the supplement of paper PMC8728848.
# About 410 targets per protein were measured; listed, in parts, are those with the strongest signals and a random draw of the rest.
# B1: Alpha-agglutinin (Saccharomyces cerevisiae) (protein)
# chain: MFTFLKIILWLFSLALASAININDITFSNLEITPLTANKQPDQGWTATFDFSIADASSIREGDEFTLSMPHVYRIKLLNSSQTATISLADGTEAFKCYVSQQAAYLYENTTFTCTAQNDLSSYNTIDGSITFSLNFSDGGSSYEYELENAKFFKSGPMLVKLGNQMSDVVNFDPAAFTENVFHSGRSTGYGSFESYHLGMYCPNGYFLGGTEKIDYDSSNNNVDLDCSSVQVYSSNDFNDWWFPQSYNDTNADVTCFGSNLWITLDEKLYDGEMLWVNALQSLPANVNTIDHALEFQYTCLDTIANTTYATQFSTTREFIVYQGR
# B2: Gal 2 (Homo sapiens), P05162 (protein)
# chain: MTGELEVKNMDMKPGSTLKITGSIADGTDGFVINLGQGTDKLNLHFNPRFSESTIVCNSLDGSNWGQEQREDHLCFSPGSEVKFTVTFESDKFKVKLPDGHELTFPNRLGHSHLSYLSVRGGFNMSSFKLKE
# Key:
# Assay in all cases: glycan array binding signal (z-score within array); higher = stronger binding
# Conditions in all cases: glycan notation: IUPAC condensed, linker removed
# [1] = target: Fuc(a1-2)Gal(b1-3)GalNAc(b1-3)Gal(b1-4)Glc
# In short: (§1)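 Negative Z-scores can be read as non-binding. The Z-score is calculated within each array and then averaged across arrays of one protein sequence at different concentrations or buffers and across linkers. Arrays, 3228 in all, were curated from the Consortium for Functional Glycomics database and kept only where the protein sequence was available.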
# [2] = target: Fuc(a1-2)[Gal(a1-3)]Gal(b1-4)[Fuc(a1-3)]GlcNAc
# In short: as §1
# [3] = target: Fuc(a1-2)[GalNAc(a1-3)]Gal(b1-4)Glc
# In short: as §1
# [4] = target: Fuc(a1-4)GlcNAc
# In short: as §1
# [5] = target: Gal(a1-3)Gal(b1-4)GlcNAc
# In short: as §1
# [6] = target: Gal(b1-3)GalNAc(b1-3)Gal(b1-4)Glc
# In short: as §1
# [7] = target: Gal(b1-4)GalNAc(a1-3)[Fuc(a1-2)]Gal(b1-4)GlcNAc
# In short: as §1
# [8] = target: Gal(b1-4)GlcNAc(b1-3)Gal(b1-4)Glc
# In short: as §1
# [9] = target: Gal6S(b1-4)Glc6S
# In short: as §1
# [10] = target: GalNAc(a1-3)Gal
# In short: as §1
# [11] = target: GlcNAc(b1-3)[GlcNAc(b1-4)][GlcNAc(b1-6)]GlcNAc
# In short: as §1
# [12] = target: GlcNAc(b1-4)[GlcNAc(b1-6)]GalNAc
# In short: as §1
# [13] = target: Man(a1-2)Man(a1-3)[Man(a1-3)[Man(a1-6)]Man(a1-6)]Man(b1-4)GlcNAc(b1-4)GlcNAc
# In short: as §1
# [14] = target: Neu5Ac(a2-3)Gal(b1-4)[Fuc(a1-3)]GlcNAc
# In short: as §1
# [15] = target: GlcNAc(b1-3)[GlcNAc(b1-6)]GlcNAc(b1-4)GlcNAc
# In short: as §1
# [16] = target: GlcNAc(b1-6)Gal(b1-4)GlcNAc
# In short: as §1
# [17] = target: Man(b1-4)GlcNAc
# In short: as §1
# [18] = target: Neu5Ac(a2-3)Gal(b1-3)[Fuc(a1-4)]GlcNAc
# In short: as §1
# [19] = target: Neu5Ac(a2-3)Gal(b1-4)GlcNAc(b1-3)Gal(b1-4)GlcNAc
# In short: as §1
# [20] = target: Neu5Ac(a2-3)Gal(b1-4)GlcNAc(b1-3)Gal(b1-4)GlcNAc(b1-3)Gal(b1-4)GlcNAc(b1-2)Man(a1-3)[Neu5Ac(a2-3)Gal(b1-4)GlcNAc(b1-3)Gal(b1-4)GlcNAc(b1-3)Gal(b1-4)GlcNAc(b1-2)Man(a1-6)]GalNAc
# In short: as §1
# [21] = target: Neu5Ac(a2-3)Gal(b1-4)[Fuc(a1-3)]GlcNAc(b1-3)Gal(b1-4)GlcNAc
# In short: as §1
# [22] = target: Neu5Ac(a2-6)Gal(b1-4)GlcNAc(b1-2)Man(a1-3)[GlcNAc(b1-4)][Neu5Ac(a2-6)Gal(b1-4)GlcNAc(b1-2)Man(a1-6)]Man(b1-4)GlcNAc(b1-4)GlcNAc
# In short: as §1
# [23] = target: Neu5Ac(a2-6)Gal(b1-4)GlcNAc(b1-2)Man(a1-6)[Man(a1-3)]Man(b1-4)GlcNAc(b1-4)GlcNAc
# In short: as §1
# [24] = target: Neu5Ac(a2-6)Gal(b1-4)GlcNAc(b1-3)Gal(b1-4)GlcNAc(b1-2)Man(a1-3)[Neu5Ac(a2-6)Gal(b1-4)GlcNAc(b1-3)Gal(b1-4)GlcNAc(b1-2)Man(a1-6)]GalNAc
# In short: as §1
# [25] = target: Neu5Ac(a2-6)Gal(b1-4)GlcNAc(b1-6)[Gal(b1-3)GlcNAc(b1-3)]Gal(b1-4)Glc
# In short: as §1
# [26] = target: Neu5Ac(b2-6)Gal(b1-4)GlcNAc
# In short: as §1
# [27] = target: Neu5Gc(a2-3)Gal(b1-4)[Fuc(a1-3)]GlcNAc
# In short: as §1
Binder,glycan array binding signal (z-score) [1],glycan array binding signal (z-score) [2],glycan array binding signal (z-score) [3],glycan array binding signal (z-score) [4],glycan array binding signal (z-score) [5],glycan array binding signal (z-score) [6],glycan array binding signal (z-score) [7],glycan array binding signal (z-score) [8],glycan array binding signal (z-score) [9],glycan array binding signal (z-score) [10],glycan array binding signal (z-score) [11],glycan array binding signal (z-score) [12],glycan array binding signal (z-score) [13],glycan array binding signal (z-score) [14],glycan array binding signal (z-score) [15],glycan array binding signal (z-score) [16],glycan array binding signal (z-score) [17],glycan array binding signal (z-score) [18],glycan array binding signal (z-score) [19],glycan array binding signal (z-score) [20],glycan array binding signal (z-score) [21],glycan array binding signal (z-score) [22],glycan array binding signal (z-score) [23],glycan array binding signal (z-score) [24],glycan array binding signal (z-score) [25],glycan array binding signal (z-score) [26],glycan array binding signal (z-score) [27]
B1,6.41,-0.112,0.558,-0.216,-0.248,8.68,0.014,3.24,0.122,-0.162,0.203,5.52,-0.251,-0.258,,,,,,,,,,,,,
B2,,,,,,,,,,,,,,,-0.396,-0.272,-0.273,-0.214,-0.292,0.02,-0.229,-0.169,-0.12,-0.008,-0.21,-0.244,-0.212
